Bead autofluor – compound fluorescence in toxin protease inhibitor counterscreen. compound autofluorescence counterscreen, microsphere flow cytometry; hits give high values. fluorescence intensity (concentration not given with the values). 3.1% of 360,000 active; in the data active means fluorescence intensity above about 16000; inconclusive means no clear call, values can overlap the other calls
BoNT-A LC inh2 – blocks Botulinum neurotoxin A light chain protease | multiplex microsphere protease substrate cleavage, flow cytometry | inhibition, % at 10 µM | 0.17% of 360,000 active; further: plate controls were buffer without enzyme for full effect and enzyme alone for no effect
BoNT-F LC inh – blocks Botulinum neurotoxin F light chain protease | 0.22% of 360,000 active | inhibition, % at 10 µM | Multiplex microsphere protease cleavage assay, flow cytometry | AID 588497; in the data active means inhibition above about 35%, passing the limit was not always enough; inconclusive means no clear call, values can overlap the other calls; further: plate controls were buffer without enzyme for full effect and enzyme alone for no effect
Anthrax LF inh2 – blocks Bacillus anthracis lethal factor protease; P15917; AID 588501; multiplex microsphere protease cleavage assay, LF; 0.12% of 360,000 active; inhibition, % at 10 µM; further: plate controls were buffer without enzyme for full effect and enzyme alone for no effect
The depositor's hits bear a star; ? = inconclusive. The list is not random: actives were taken first. Their share in the collection is about 3.5%. Unless noted, no stated cut-off is given here; in the data, active means inhibition above about 30%; inconclusive means no clear call, values can overlap the other calls; inactive means below that.

SMILES	Bead autofluor	BoNT-A LC inh2	BoNT-F LC inh	Anthrax LF inh2
Cn1c(CC(=O)NNC(=O)c2cccnc2)nc2ccccc21	2908	0	-12	-4
CN(CC(=O)Nc1ccccc1C(=O)N1CCCC1)S(=O)(=O)c1ccc(Br)cc1	24180*	-2	-3	0
CC(C)Nc1nc(NC(C)C)nc(Oc2ccc(=O)n(C)n2)n1	4206	0	-1	-2
O=C(NCCCN1CCOCC1)c1cc(-c2ccc(F)cc2)on1	18525*	6	9	2
CCN1C(=O)C(CC(=O)N2CCN(C(c3ccccc3)c3ccccc3)CC2)N(CC)C1=O (stereo not given)	16806*	-1	0	-2
CN(c1ccc(O)cc1)c1nc(-c2cccs2)cs1	4064	-1	-1	-1
Nc1c(C(=O)N2CCOCC2)sc2nc3c(cc12)CCCC3	5257	2	9	2
O=C(CN1C(=O)NC2(CCCC2)C1=O)OCCOc1ccccc1Cl	?	0	-1	0
CCCCn1c(CN(C)Cc2ccccc2)nc2c1c(=O)n(C)c(=O)n2C	19708*	0	-2	-6
COc1ccc(NC(=O)Cn2nc(C)c3ccccc3c2=O)cc1	4348	-4	-7	-20
COc1ccc(NC(=O)C2(C)CCN2CCc2ccccc2)cc1OC (stereo not given)	3834	0	3	2
COc1cc(CO)cc(Br)c1OCC(=O)N1CCCCC1	21247*	3	4	-4
O=C(Nc1ccc(Cl)cc1C(=O)NCCN1CCOCC1)c1ccc(Cl)cc1Cl	9187	0	-6	-4
COc1cc(OC)c(-c2nnc(-c3ccc(OC)c(OC)c3OC)o2)cc1OC	23443*	-1	-3	-4
COc1ccc2nc(N3CCCC3)[nH]c2c1	24269*	?	-2	0
CCCN1CCN(C(=O)c2ccc(Sc3ccc(C)cc3)c(NC(C)=O)c2)CC1	24723*	-4	-6	0
O=C(COC(=O)c1cccnc1Cl)c1ccc(Cl)cc1Cl	19499*	4	5	-1
COc1ccc(/C=C2\SC(=S)N(CCC(=O)Nc3ccc(C(=O)O)cc3)C2=O)cc1	3767	1	?	-4
Cc1ccc(OCCn2c(C3CC(=O)N(Cc4ccccc4)C3)nc3ccccc32)cc1 (stereo not given)	4297	0	-10	-5
O=C(NCc1ccccn1)c1cc(S(=O)(=O)N2CCN(c3ccccc3)CC2)ccc1Cl	22854*	?	-2	-4
CN(C)S(=O)(=O)N(CC(=O)Nc1ccc(F)c(F)c1)c1ccccc1	19146*	1	0	-1
COc1ccc(N(CC(O)CN2C(=O)NC(C)(C)C2=O)S(=O)(=O)c2ccccc2)cc1 (stereo not given)	23290*	-1	-2	0
COc1ccc(OC)c(N/C(C)=C/C(=O)c2ccc(C)o2)c1	20443*	?	-7	-1
CSc1ccc(NC(=O)NCc2ccccc2)cc1	4365	?	?	-8
O=S1(=O)CC(N2CCCC2)CN1Cc1cn(Cc2ccc(F)cc2)nn1 (stereo not given)	4182	1	-7	-5
SMILES	Bead autofluor	BoNT-A LC inh2	BoNT-F LC inh	Anthrax LF inh2
CCOc1ccc(NS(=O)(=O)c2cc(OC)ccc2OC)cc1	6674	1	-6	0
CN1C(=O)C(=Cc2ccc(N3CCCCCC3)o2)C(=O)N(C)C1=S	14036	27	197*	30*
CC(C)C(NS(=O)(=O)c1c(Cl)cccc1Cl)C(=O)OCC(=O)c1c[nH]c2ccccc12 (stereo not given)	4613	58*	-16	15
CC(=O)c1ccccc1NC(=O)C1CCCN(C(=O)c2ccc(Cl)cc2)C1 (stereo not given)	?	-2	-9	-4
CC(=O)c1ccc(NC(=O)C2CCCNC2=O)cc1 (stereo not given)	21778*	?	-1	-4
Cc1ccc2c(CC(=O)Nc3ccc(F)c(S(=O)(=O)N4CCOCC4)c3)coc2c1	9300	-2	-3	0
Cc1nn(C)c(C)c1CCC(=O)N1CCCC(N2CCN(c3ccc(F)cc3)CC2)C1 (stereo not given)	5885	0	-1	2
Nc1ccc(CCCC(=O)NCc2cccnc2)cc1	3886	1	4	-7
CCCS(=O)(=O)NC(=O)C1(C)CCN(C(=O)c2ccc(F)c(Cl)c2)C1 (stereo not given)	2947	0	-12	0
N#Cc1ccc(CSc2nnc(COc3ccccc3)n2-c2ccccc2)cc1	24330*	-6	-9	-1
COCCc1ccc(OC2(C)CCN(Cc3cccc(OCOC)c3)C2)cc1 (stereo not given)	2955	-1	-4	-5
O=C(NC(Cc1ccccc1)C(=O)O)/C(=C\c1ccc(Cl)cc1)NC(=O)c1ccco1 (stereo not given)	6353	-2	-3	-1
N#Cc1ccc2ccn(CC(=O)NC3CCCCCC3)c2c1	21036*	-1	0	-1
Cc1cc(C)n(CCc2nc(-c3ccco3)cs2)n1	19796*	3	5	1

From PubChem
